Screening data (PubChem BioAssay)
In the library only some 27% were active in any assay of this set; here they are far more common.
sEH inhibitor – soluble epoxide hydrolase (human) inhibition. 91,000 tested, 0.34% active. inhibition, % at 2 µM. recombinant human sEH enzymatic activity assay; in the data active means inhibition above about 80%
sEH activator – increases human soluble epoxide hydrolase activity; P34913; purified human sEH enzymatic activity, activator screen; activation, % at 2 µM; 91,000 tested, 0.04% active; AID 717; in the data active means activation above about 37%
CYP2C19 inh – human CYP2C19 inhibition; inhibition, % at 5 µM; CYP2C19 Supersomes, luciferin-H EGE luminescence, 30 min; 96,000 tested, 21% active; P33261;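 active means CYP2C19 inhibition above a set limit at 5 µM in the primary screen, cut at about 50% in these data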
CYP2C9 activ – CYP2C9 (human) activation; recombinant CYP2C9, luciferin-H conversion, luminescence; stronger effect = higher value; factor 1 = untreated enzyme, 0 = blocked; P11712; activation factor at 5 µM; 96,000 tested, 1.4% active;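 active means activation factor of 2 or more for CYP2C9 at a 5 µM dose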
Target sequence (P11712 whole entry, looked up): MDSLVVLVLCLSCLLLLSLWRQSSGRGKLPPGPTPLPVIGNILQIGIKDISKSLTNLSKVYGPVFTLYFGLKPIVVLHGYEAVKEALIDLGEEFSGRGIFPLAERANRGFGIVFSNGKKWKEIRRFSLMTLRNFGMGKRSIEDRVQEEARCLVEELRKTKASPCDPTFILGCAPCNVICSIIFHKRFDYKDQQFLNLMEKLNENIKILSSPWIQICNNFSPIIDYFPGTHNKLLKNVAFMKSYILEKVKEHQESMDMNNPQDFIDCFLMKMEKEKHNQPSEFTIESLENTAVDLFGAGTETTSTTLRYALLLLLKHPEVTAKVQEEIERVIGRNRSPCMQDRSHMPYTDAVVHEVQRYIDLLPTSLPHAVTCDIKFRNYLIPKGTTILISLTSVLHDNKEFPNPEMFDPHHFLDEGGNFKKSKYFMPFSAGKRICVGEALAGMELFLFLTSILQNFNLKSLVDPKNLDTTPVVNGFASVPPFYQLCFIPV
CYP2C9 inhib – inhibitors of human CYP2C9. P11712. inhibition, % at 5 µM. AID 777. 96,000 tested, 20% active. CYP2C9 Supersomes, luciferin-H conversion, luminescence;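 active means blocking of liver enzyme CYP2C9 beyond about 50% at 5 µM, limit read from the data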
CYP2C19 activ – increases human CYP2C19 enzyme activity; AID 1025; recombinant CYP2C19, luciferin-H EGE luminescence; stronger effect = higher value; 0 = fully inhibited enzyme, 1 = untreated enzyme; activation factor at 5 µM; P33261; 96,000 tested, under 10 active;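 active means activation factor of at least 2 at 5 µM in the primary screen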
A number is an active result; n = inactive; x = no result given.

SMILES	sEH inhibitor	sEH activator	CYP2C19 inh	CYP2C9 activ	CYP2C9 inhib	CYP2C19 activ
CCOc1ccc(C(=O)NCCn2cc(SCC(=O)Nc3cc(C)on3)c3ccccc32)cc1	n	n	n	n	57	n
COC(=O)Nc1nnc(-c2ccncc2)s1	n	n	n	n	n	n
CCC(=O)Nc1cccc(-c2nc3ccccc3o2)c1	n	n	54	n	n	n
COc1ccccc1OCCCn1c(=O)sc2ccccc21	n	n	100.0	n	74.3	n
CCCCCOCC1CC(C/C(C)=N/Nc2nc(-c3ccccc3)cs2)C(=O)O1 (configuration not stated)	n	n	n	n	n	n
CCCc1cc(-c2n[nH]c(=S)n2C(C)c2ccccc2)cs1 (configuration not stated)	n	n	81	n	97	n
C=CCOC(=O)/C(=C/c1ccco1)NC(=O)/C=C/c1ccccc1	n	n	77.3	n	73.4	n
CCc1ccccc1NC(=O)/C(=C/c1ccco1)c1ccccc1	n	n	n	n	n	n
Cn1c(=O)oc2cc(S(=O)(=O)N3CCCC(C(=O)NC4CCCc5ccccc54)C3)ccc21 (configuration not stated)	n	n	n	n	60.5	n
COc1cc2c(C(=O)O)c(C)n(CC(C)C)c2c2ccccc12	n	n	n	n	n	n
CCN(CC(=O)Nc1cccc(Br)c1)Cc1nc2ccccc2c(=O)[nH]1	n	n	72	n	65	n
Cc1ccc(N(C(=O)Cn2nnc3ccccc32)C(C(=O)NCc2ccco2)c2ccc(C)o2)cc1 (configuration not stated)	x	x	n	n	n	n
CC1(C(=O)NC23CC4CC(CC(C4)C2)C3)CC1(Cl)Cl (configuration not stated)	n	n	n	n	n	n
O=C(c1ccc(F)cc1)N1C2CCC1CC(O)(c1ccccc1F)C2 (configuration not stated)	x	x	53	n	n	n
Cc1ncsc1C(=O)Nc1nc2c(s1)CCCC2	n	n	66	n	n	n
Cc1nc(C(=O)Nc2ccc(Cl)cc2)nn1-c1ccc([N+](=O)[O-])cc1	n	n	n	n	n	n
Cc1cccc(-n2ncc3c(NCc4ccccn4)ncnc32)c1	n	n	n	n	n	n
COc1ccc(S(=O)(=O)Cc2ccc(C(=O)N3CCN(c4ccccn4)CC3)o2)cc1	x	x	n	n	80.6	n
CCC(N)C12CC3CC(CC(O)(C3)C1)C2 (configuration not stated)	n	n	x	x	x	x
Cc1csc(SCC(=O)Nc2ncc(Cl)c(C)c2Cl)n1	x	x	n	n	n	n
CC1CN(C(=O)CN2C(=O)c3ccccc3S2(=O)=O)CC(C)O1 (configuration not stated)	n	n	n	n	n	n
CC(C)C(NC(=O)c1cccs1)C(=O)NC1=NCCS1 (configuration not stated)	n	n	54	n	n	n
Cc1ccc(C(=O)N2CCN(c3cc(=O)[nH]nc3-c3ccccc3)CC2)cc1	n	n	n	n	n	n
O=C(CSc1nncs1)N1c2ccccc2Sc2ccccc21	x	x	62	n	n	n
Cc1cccc(CSCCNC(=O)c2ccc(N(C)S(=O)(=O)c3ccccc3)cc2)c1	n	n	61	n	89	n
SMILES	sEH inhibitor	sEH activator	CYP2C19 inh	CYP2C9 activ	CYP2C9 inhib	CYP2C19 activ
O=C(NCCc1ccccc1)C1CCCN(S(=O)(=O)c2cccnc2)C1 (configuration not stated)	n	n	n	n	n	n
CC(=O)N(Cc1cc(=O)[nH]c2ccccc12)c1ccc(C)cc1	n	n	51.1	n	64.3	n
CN(Cc1ccccc1)S(=O)(=O)c1cccs1	n	n	97.9	n	n	n
CCCCOCCCNC(=O)C1CCCCC1	n	n	n	n	n	n
CCOC(=O)c1[nH]c(C)c(C(=O)NC2CCCC2)c1C	n	n	53.9	n	n	n
O=C(O)c1ccc2c(c1)C(=O)N(C(Cc1ccc(O)cc1)C(=O)O)C2=O (configuration not stated)	n	n	n	n	n	n
Cn1c(=O)c2c(nc(NCCCO)n2C/C=C/c2ccccc2)n(C)c1=O	n	n	90.3	n	68.0	n
CC(C)=C1C2CCC1C1C(=O)N(c3nc(-c4ccc(F)cc4)c(C)s3)C(=O)C21 (configuration not stated)	n	n	n	n	n	n
O=C(Nc1ccc2c3c(cccc13)CC2)c1ccco1	n	n	n	2	n	n
CCOC(=O)N=S(=O)(Oc1ccc([N+](=O)[O-])cc1)c1ccccc1 (configuration not stated)	n	n	78	n	n	n
O=C1C2CC=CCC2C(=O)N1c1n[nH]c(CCc2ccccc2)n1 (configuration not stated)	n	n	n	n	n	n
O=C(CSCCO)Nc1cc(C(F)(F)F)ccc1Cl	n	n	n	n	n	n
Cc1cccc(NC(=S)NC(NC(=O)c2ccco2)C(Cl)(Cl)Cl)c1 (configuration not stated)	n	n	n	n	83.6	n
COC(=O)c1cc(NC(=O)C2COc3ccccc3O2)ccc1Cl (configuration not stated)	n	n	94.6	n	71.8	n
O=C(Oc1ccccc1C(=O)Oc1ccccc1)c1ccco1	n	n	n	n	n	n
C/C(=N\NC(=O)c1csc2ccccc12)c1ccc(O)cc1	n	n	84.3	2.8	n	n
CCOc1ccc(N(CC(=O)OC)S(=O)(=O)c2ccc(OC)c(OC)c2)cc1	n	n	64	n	55	n
COc1ccc(CN=Cc2c(C(F)(F)F)[nH][nH]c2=O)cc1	n	n	n	n	n	n
O=C(NCCCN1CCc2ccccc2C1)C1CCN(S(=O)(=O)N2CCCC2)CC1	n	n	n	n	n	n
COCCn1c(SCC(=O)OC(C)C)nnc1-c1ccccc1	n	n	n	n	n	n
COc1cc2c(cc1NC(=O)/C=C/c1ccccc1)oc1ccccc12	n	n	n	n	78	n
Nc1nc(SCc2ccc(Cl)cc2Cl)n[nH]1	n	n	73.1	n	n	n
COc1ccc(N2C(=O)C(Cl)=C(N3CCCC3)C2=O)cc1	n	n	n	n	n	n
O=C(c1ccco1)N1CCN(C(=O)c2ccccc2Oc2ccccc2)CC1	n	n	x	x	x	x
CC(=O)Oc1ccc2c(c1)C(=O)c1ccccc1CO2	n	n	68	n	n	n
Cc1cc(C(F)(F)F)nn1CC(=O)N1CCOCC1	n	n	n	n	n	n
COC(=O)C1=CN(C2CC2)C=C(C(=O)OC)C1c1ccccc1OC	x	x	70	n	66	n
c1ccc(-c2noc(CN3CCN(c4ccccc4)CC3)n2)cc1	x	x	71.1	n	n	n
Cc1ccsc1C1C=C(c2cccc(Br)c2)Nc2ncnn21 (configuration not stated)	n	n	62	n	62	n
CCN(CC)S(=O)(=O)c1ccc2c(c1)c(=O)c(C(=O)N1CCN(c3ccccc3)CC1)cn2C	n	n	x	x	x	x
